Assay outcomes deposited in PubChem by National Center for Advancing Translational Sciences (NCATS).
Six1-Eya2 inh: qHTS Assay for Inhibitors of the Six1/Eya2 Interaction; Homeobox protein SIX1 (Homo sapiens) + Protein phosphatase EYA2 (Homo sapiens), …; AlphaScreen GST-Six1/His-Eya2 binding, biochemical; active compounds read low; activity change, % (no concentration beside the values); hit rate 0.56% among 360,000; in the data active means activity change below about -65%; inconclusive means mostly about -30% to -63%
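Six1/Eya2 binding was read as AlphaScreen signal after compounds were pinned into GST-Six1 plus His-tagged Eya2 (5X stock 250/500 nM) in pH 8.0 Tris/NaCl/TCEP buffer, beads added, then incubated 1 h, 37 C, dark.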
TDP1 inh: qHTS Assay for Inhibitors of Tyrosyl-DNA Phosphodiesterase (TDP1); Potency, µM (doses to about 130 µM), usual class: inhibitors; hit rate 0.28% among 350,000; Tyrosyl-DNA phosphodiesterase 1 (Homo sapiens), Q9NUW8; recombinant TDP1, AlphaScreen DNA substrate cleavage; AID 485290, 2010; further: nearly all actives have a fitted effect of over 40% in size
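E. coli-derived human Tdp1, 1 nM final. Cpd preinc 15 min RT; substrate 15 nM final, 5 min RT; AS bead mix 10 ug/ml final, 10 min RT. Signal loss = tyrosine-FITC cleavage. No-enzyme wells = max signal.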
BAZ2B inh: qHTS Assay for Inhibitors of BAZ2B; Potency, µM (series often up to 114 µM), hits mostly inhibitors; AlphaScreen BAZ2B-H3K14Ac peptide displacement; Bromodomain adjacent to zinc finger domain protein 2B (Homo sapiens), Q9UIF8; hit rate 4.4% among 360,000; further: nearly all actives have a fitted effect of over 60% in size
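Protein-peptide AlphaScreen: BAZ2B 50 nM, b-H3K14Ac 50 nM, 1x PBS pH 7.4 + 0.01% Tween-20. Preincubation 30 min RT; cpd 30 min RT (top 110 uM); beads 20 min RT, light-protected.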
HP1b chromo inh: HTS for Inhibitors of HP1-beta Chromodomain Interactions with Methylated Histone Tails; Chromobox protein homolog 1 (Homo sapiens), P83916; hit rate 0.56% among 390,000; AlphaScreen HP1-beta / biotin-H3K9me3 peptide binding; Potency, µM (doses to about 114 µM), usual class: inhibitors; AID 540317, 2011; further: nearly all actives have a fitted effect of over 70% in size
Target sequence (P83916 whole entry, looked up): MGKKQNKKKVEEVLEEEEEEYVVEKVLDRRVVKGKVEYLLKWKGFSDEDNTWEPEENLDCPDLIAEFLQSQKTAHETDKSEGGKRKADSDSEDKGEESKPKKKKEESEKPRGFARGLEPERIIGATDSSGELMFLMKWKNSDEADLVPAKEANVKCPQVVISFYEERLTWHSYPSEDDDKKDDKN
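AlphaScreen: HP1-beta (50 nM) preformed 30 min with biotin-H3(1-18)K9me3 peptide (50 nM) in PBS pH 7.4, 0.01% Tween-20. Compound added for 30 min at RT, then streptavidin donor/nickel chelate acceptor beads (10 ug/mL) for 30 min.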
CtBP-E1A inh: qHTS Assay for Inhibitors of the CtBP/E1A Interaction | hit rate 0.49% among 340,000 | CtBP / adenovirus E1A interaction (AlphaScreen) | AlphaScreen GST-E1A/His-CtBP binding, 1536-well; active compounds read low | activity change, % (no concentration beside the values); in the data active means activity change below about -65%; inconclusive means mostly about -30% to -63%
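AlphaScreen with 125 nM GST-E1A and 125 nM His-CtBP (5X stocks) in Tris pH 8.0, 300 mM NaCl, BSA, Tween 20, TCEP. Compounds preincubated 2 h at 37 deg C, then glutathione donor/nickel acceptor beads added for 1 h at 37 deg C in dark.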
JMJD2A Tudor inh: qHTS Assay for Inhibitors of JMJD2A-Tudor Domain. AlphaScreen JMJD2A-Tudor / H3K4me3 peptide binding. Potency, µM (highest dose often 114 µM), hits mostly inhibitors. hit rate 4.4% among 390,000; further: nearly all actives have a fitted effect of over 50% in size
A number is an active result; 0 = inactive; ? = inconclusive; - = no result shown; [ ] = dose if it differs, or a comment. An excerpt weighted towards active compounds, which were near 5.3% of everything screened. Unless noted, the call rests on the fitted dose curve; in most records, active means well fitted inhibition curve with a large enough effect; inconclusive means small, poorly fitted or top-dose-only effect; inactive means no such curve, though single readings can be large or run the other way.

SMILES	Six1-Eya2 inh	TDP1 inh	BAZ2B inh	HP1b chromo inh	CtBP-E1A inh	JMJD2A Tudor inh
CCOc1cc(C2C(C(=O)Nc3ccccc3)=C(C)Nc3ncnn32)cc(Br)c1O (stereo not drawn)	-	0	79µM	0	-	?
O=C(CN1CCCC1)NC(c1ccccc1)c1ccccc1	0	-	0[0.457 µM]	?	0	1.4µM
Cc1cccc(Cn2c(CN3CCC(C(=O)NCCc4ccccc4)CC3)cc3ccccc32)c1	-	0	0	0	-	0
CC(=O)Nc1c(C)nn(-c2ccccc2)c1N1CCC(C(=O)Nc2ccccc2F)CC1	-	0	0	0	-	0
COc1ccc(CCNC(=O)Cc2c(C)c3c(cc(C)c4c(C)c(C)oc43)oc2=O)cc1	-	0	0	0	-	0
Cc1ccc2sc(N3CCN(C(=O)C4COc5ccccc5O4)CC3)nc2c1C (stereo not drawn)	-	0	0	0	-	0
COc1cc(NC(=O)CN2C(=O)c3ccccc3Sc3ccc(C(=O)N4CCCC4)cc32)cc(OC)c1	-	0	0	0	-	0
COC1CCC(C(=O)c2ccc3nc4c(cc3c2)CCCO4)CC1 (stereo not drawn)	-	0	-	-	-	-
O=[N+]([O-])c1ccccc1NCCOc1ccccc1	?	0	22.4µM	0	0	?
COC(=O)C(C)Oc1ccc2c(c1)O/C(=C\c1ccco1)C2=O (stereo not drawn)	0	-	?	0	0	50µM
Cc1nc(N)sc1-c1csc(Nc2ccccc2)n1	?	0	50µM	0	?	?
CCCC1C(c2ccco2)NC(c2ccco2)CC1(C)O (stereo not drawn)	0	0	-	?	0	3.5µM
COc1ccc(-n2cc(-c3ccccc3)[nH]c2=S)cc1	0	0	?	0	0	8.9µM
N#Cc1c([N+](=O)[O-])cc([N+](=O)[O-])cc1S(=O)(=O)Cc1ccccc1	?	0	?	0	0	79.4µM
O=P(c1ccccc1)(c1ccccc1)c1nc(-c2ccccc2)oc1N1CCOCC1	0	-	?	0	0	0
COc1ccc(/C=C/C(=O)c2ccc3ccccc3c2O)cc1CN1CCOCC1	0	0	14.1µM	?	0	?
Cc1ccccc1NC(=O)COc1nsnc1N1CCOCC1	0	0	0	0	0	0
Cc1csc(Nc2ccccc2)n1	0	0	?	0	0	0
O=C(CC1C(=O)NCCN1CC1CCCCC1)NCc1cc(F)ccc1F (stereo not drawn)	0	0	0	0	0	11µM
O=C(O)c1ccc(/C=N/n2cc(-c3ccccc3)[nH]c2=S)cc1	0	0	0	0	-	2.8µM
CCOc1ccc(-n2nc(CO)c(C(=O)NCc3ccc(Cl)cc3)n2)cc1	-	0	0	0	-	0
Cc1ccccc1OC(=O)n1c(=S)oc2cc(Cl)ccc21	0	0	0	0	0	35µM
COc1cccc(/C=C/C(=O)Nc2ccc3nc(N4CCN(C)CC4)cc(C)c3c2)c1OC	-	0	?	0	-	?
CCOC(=O)c1c(/N=C/c2ccc(OC)cc2O)sc2c1CCN(C)C2	0	0	40µM	?	0	45µM
OCC1OC(c2ccccc2)C=CC1Oc1ccc(C2CCCC2)cc1 (stereo not drawn)	-	0[21 µM]	-	-	-	-
SMILES	Six1-Eya2 inh	TDP1 inh	BAZ2B inh	HP1b chromo inh	CtBP-E1A inh	JMJD2A Tudor inh
FC(F)C(F)(F)Oc1cccc(-c2n[nH]c(=S)n2Cc2ccccc2)c1	0	0	0	0	0	0
Cc1cccc(Nc2ccccc2C(=O)OCC(=O)NCc2ccco2)c1C	0	0	50µM	0	0	45µM
Oc1ccc(NCc2ccccc2OCc2ccc(Cl)cc2)cc1	-	0	0	0	-	?
Nc1nc2c(nc(Br)n2C2O[C@H]3COP(=O)(O)O[C@@H]3C2O)c(=O)[nH]1 (stereo partly drawn)	-	0	-	-	-	-
COc1ccc(CCNC(=O)CCCn2nc(C)c3sc4ccccc4c3c2=O)cc1OC	-	0	?	0	-	0
Cc1ccc(C)c(Nc2nc(-c3cccnc3)cs2)c1	0	-	0	0	0	?
CCN(CC)C(=O)CN1CCN(c2ncccn2)CC1	0	0	25µM	?	0	4.5µM
Cc1ccc(CCNC(=O)CN2CCN(Cc3ccc(Cl)cc3)C2=O)cc1	-	0	0	0	-	0
OCCN1CCN(c2nc(NCc3ccco3)c3ccccc3n2)CC1	0	0	0	0	0	?
NC(=O)c1cc([N+](=O)[O-])ccc1Nc1ccccc1	0	0	0	0	0	0
Cc1cnc(CNc2ccnc(-c3ccc(N(C)C)cc3)n2)cn1	-	0	-	-	-	-
CCn1c(CSCc2ccc(C)cc2)n[nH]c1=S	0	-	?	0	-	32µM
Cc1ccc2nc(CSc3nnc(-c4ccco4)o3)cc(=O)n2c1	0	18µM	56µM	0	0	0
O=C(c1ccccc1Cl)c1c(O)c2ccccc2oc1=O	0	-	-	0	-	0
CCOC(=O)c1sc2nc3c(SCCC#N)cc(C(=O)c4cc(F)ccc4O)cn3c(=O)c2c1C	0	0	0	0	0	0
O=C(O)c1cccc(Cn2c(Cl)c(/C=N/Nc3ccccc3)sc2=O)c1	0	0	25.1µM	0	0	?
Cc1ccc(C)c(CNC(=O)c2ccc3c(c2)nc2n3CCC(C)C2)c1 (stereo not drawn)	-	0	0	0	-	0
COc1cccc(-c2nc(CC(=O)O)cs2)c1OC	0	0	0	0	0	0
Cc1cccc(C(=O)Nc2ccc(N3CC=C(c4ccccc4C)CC3)c(C(=O)O)c2)c1	-	0	44.7µM	0	-	?
CC(C)c1ccccc1NC(=O)CN(c1ccccc1)S(=O)(=O)N(C)C	-	0	0	0	-	0
Cc1ccc(/C=C2\Sc3ccccc3C2=O)s1	0	0	8.9µM	0	0	0
